For 14 sequences, binding signal results are on record in publication PMC5700166.

The test addresses GST-Hu-p50 (Homo sapiens, UniProt P19838 7-356). Put plainly: protein-binding microarray (PBM); PBM: ~300 nM protein, 6 mM HEPES pH 7.8, 80 mM KCl, 0.5 mM EDTA, 0.5 mM EGTA, 6% glycerol, 35 ng/ul poly-dIdC, 1% milk, 1 h, room temperature; Ap Aiptasia and Nv Nematostella (sea anemones) / Co Capsaspora / Aq Amphimedon (sponge) / Dm Drosophila / Hu human; RHD is the Rel homology domain; high values mean tight binding. The conditions noted are these: dsDNA, one strand shown.

GST-Hu-p50, sequence (P19838 7-356): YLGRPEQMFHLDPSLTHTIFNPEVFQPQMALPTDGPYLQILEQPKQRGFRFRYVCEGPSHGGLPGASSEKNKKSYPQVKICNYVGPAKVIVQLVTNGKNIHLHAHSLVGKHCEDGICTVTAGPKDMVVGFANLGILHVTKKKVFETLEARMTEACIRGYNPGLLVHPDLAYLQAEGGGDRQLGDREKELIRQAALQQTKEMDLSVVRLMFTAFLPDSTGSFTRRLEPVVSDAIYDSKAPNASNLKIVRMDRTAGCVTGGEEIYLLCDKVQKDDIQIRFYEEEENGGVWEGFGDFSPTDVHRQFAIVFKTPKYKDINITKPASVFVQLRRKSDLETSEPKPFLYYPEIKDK

“CCGATTAACATCAAATATTTCCCTGATGTTAATCGGGTCTTGATTCGCTTGACGCTGCTG” displayed a binding signal of 4.62 z-score.

“CCGATTAACATCACCCTTGGGAATGATGTTAATCGGGTCTTGATTCGCTTGACGCTGCTG” returned a binding signal of 1.55 z-score.

With “CCGATTAACATCAGGAAAGTCCATGATGTTAATCGGGTCTTGATTCGCTTGACGCTGCTG”, the binding signal was 1.14 z-score.

Consider “CCGATTAACATCACATCTTCCCCTGATGTTAATCGGGTCTTGATTCGCTTGACGCTGCTG”, for which the binding signal was 4.51 z-score.

“CCGATTAACATCAGGAAAGTTCCTGATGTTAATCGGGTCTTGATTCGCTTGACGCTGCTG” registered a binding signal of 1.06 z-score.

On to “CCGATTAACATCAATTTCCCGTATGATGTTAATCGGGTCTTGATTCGCTTGACGCTGCTG”, for which the binding signal was 2.68 z-score.

“CCGATTAACATCAGGGAAAATCATGATGTTAATCGGGTCTTGATTCGCTTGACGCTGCTG”: the binding signal came out at 3.98 z-score.

“CCGATTAACATCAGCTGAGTAGGTGATGTTAATCGGGTCTTGATTCGCTTGACGCTGCTG” gave a binding signal of 1.45 z-score.

For “CCGATTAACATCACACCCCAACATGATGTTAATCGGGTCTTGATTCGCTTGACGCTGCTG”, the binding signal was determined as 1.05 z-score.

As to “CCGATTAACATCAATTGGGAAATTGATGTTAATCGGGTCTTGATTCGCTTGACGCTGCTG”, the binding signal is 2.69 z-score.

As for “CCGATTAACATCAATTTTTGCCCTGATGTTAATCGGGTCTTGATTCGCTTGACGCTGCTG”, the binding signal was 1.07 z-score.

For “CCGATTAACATCAGGGGAATGGATGATGTTAATCGGGTCTTGATTCGCTTGACGCTGCTG”, the binding signal is 4.59 z-score.

Sequence “CCGATTAACATCAAAAGTTTCCCTGATGTTAATCGGGTCTTGATTCGCTTGACGCTGCTG” gave a binding signal of 5.09 z-score.

Consider “CCGATTAACATCAACCCCGTTTCTGATGTTAATCGGGTCTTGATTCGCTTGACGCTGCTG”, for which the binding signal amounted to 1.79 z-score.
